Most compounds without a hit are left out; they make up all but 5.7% or so of the library.
hgDAF-12 ag = hgDAF-12 agonism, primary luciferase screen; HEK293 GAL4-hgDAF12 UAS-luciferase reporter, agonist luminescence; normalized to butyrate control; activation, % at 6.8 µM; 370,000 tested, 1.8% active;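 active = activation above a cutoff set at the mean of all screened compounds plus 3 SD, cut at about 10% in these data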
DAX1 inh-1 = NR0B1 (DAX1) inhibition | 340,000 tested, 0.99% active | P51843 | AID 504766 | HEK293 Gal4-DAX1 luciferase reporter, luminescence | inhibition, % at 6.75 µM;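 active = inhibition above the mean over all tested compounds plus 3 SD, cut at about 4.2% in these data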;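 also: inhibition shows as a rise in luminescence from relieved DAX1 repression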
Target sequence (P51843 207-470 limits assumed): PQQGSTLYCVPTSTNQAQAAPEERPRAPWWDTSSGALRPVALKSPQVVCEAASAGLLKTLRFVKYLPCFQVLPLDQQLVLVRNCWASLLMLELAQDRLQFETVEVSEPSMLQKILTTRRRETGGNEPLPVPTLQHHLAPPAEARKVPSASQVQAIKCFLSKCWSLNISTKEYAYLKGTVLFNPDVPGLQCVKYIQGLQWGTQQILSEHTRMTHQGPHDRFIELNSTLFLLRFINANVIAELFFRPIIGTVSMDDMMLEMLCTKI
AHR act = activators of human aryl hydrocarbon receptor. AID 2796. activation, % at 5 µM. P35869. AHR-responsive luciferase reporter cells, luminescence. 320,000 tested, 2.5% active; in the data active = activation above about 47%
DAX1 inh-2 = DAX1 (NR0B1) inhibition, primary screen | HEK293T StAR-luciferase reporter, SF-1/DAX-1 repression relief | inhibition, % at 6.8 µM | 370,000 tested, 1.1% active | AID 652010;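 active = inhibition above the mean over all tested compounds plus 3 SD, cut at about 3.6% in these data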;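 also: higher inhibition means more luminescence from relief of DAX-1 repression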
hcDAF12 agonist = activates DAF-12 receptor from parasite H. contortus. 370,000 tested, 1.4% active. activation, % at 6.8 µM. AID 652067. HEK293 hcDAF-12 lit1-tk-luc reporter, luminescence; 0% DMSO, 100% Δ7-dafachronic acid;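 active = activation above the mean of all tested compounds plus 3 SD, cut at about 5.5% in these data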
ssDAF-12 act = activators of S. stercoralis DAF-12 nuclear receptor; HEK293 ssDAF-12/GRIP1 lit1-tk-luc reporter, luminescence; % of 3 µM dafachronic acid response; activation, % at 6.8 µM; 370,000 tested, 1% active;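 active = activation above the mean over all tested compounds plus 3 SD, cut at about 0.9% in these data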
Large screens that a line does not name were inactive.

O=C(Nc1ccccc1N1CCOCC1)c1cccc([N+](=O)[O-])c1	AHR act 66.6
COCCN1Cc2cccc(C(=O)Nc3cc(OC)ccc3OC)c2C1=O	AHR act 48
COc1ccc(NC(=O)Nc2nccs2)cc1	hgDAF-12 ag 11
COc1ccccc1N=Nc1c(O)[nH]c2ccc(Br)cc12	hcDAF12 agonist 6.4, ssDAF-12 act 1.0
COC(=O)C1OC1c1cc([N+](=O)[O-])ccc1OC (configuration not stated)	none (no result: AHR act)
Fc1ccc(/C=C\c2nccc3c2[nH]c2ccccc23)cc1	hcDAF12 agonist 5.6
COCCNc1nnc(SCC(=O)NC(=O)c2ccccc2)s1	none
COc1ccccc1N1C(=O)N(C(C)=O)C2C1Nc1ccccc1N2C (configuration not stated)	AHR act 60
COc1ccccc1OCCNC(=O)c1cccc(S(=O)(=O)N2CCN(Cc3ccccc3)CC2)c1	none
CNC(=O)c1ccsc1NC(=O)c1ccccc1	AHR act 49
CCOC(=O)c1nnn(CC(=O)N2N=C(c3cc(C)ccc3C)CC2c2ccc(OC)cc2)c1C(=O)OCC (configuration not stated)	none
O=C(COc1ccc(Cl)cc1)N(Cc1ccco1)C1CCS(=O)(=O)C1 (configuration not stated)	none
Nc1nonc1C(=Nc1ccc(Br)cc1)NO	AHR act 65.6
C=CCn1c(C)cc(C2=NNC(=Nc3ccc(C)cc3)SC2)c1C	none
CN(CCc1ccccn1)C(=O)c1cccnc1Oc1ccccc1	DAX1 inh-1 6.4
c1cncc(-c2nc3c(ccc4ccccc43)[nH]2)c1	AHR act 127
COc1ccc(NC(=O)CSc2nnc(-c3ccccc3)n2N)cc1	none
CN1/C(=C/c2cc[n+](C)c3ccccc23)C=Cc2ccccc21	none (no result: hgDAF-12 ag, AHR act, DAX1 inh-2, hcDAF12 agonist, ssDAF-12 act)
CCCC1CCC2(CC1)CCC2OC(=O)Nc1cccc(Cl)c1 (configuration not stated)	none (no result: DAX1 inh-1, AHR act, DAX1 inh-2)
Fc1ccc(CSc2ccc(-c3ccc4c(c3)OCO4)nn2)cc1	none
O=C(O)CSCC(=O)NCc1c(Cl)cccc1Oc1ccccc1	none
COc1ccc2nc(NC(=O)c3ccco3)sc2c1	none
Clc1cccc(N=NN2CCOCC2)c1Cl	ssDAF-12 act 1.7
CC(C)N1CCN(Cc2cccc(-c3ccco3)c2)CC1CCO (configuration not stated)	none
Cc1cc(C(=O)O)ccc1N/C=C1\CCCC(C)C1=O (configuration not stated)	hgDAF-12 ag 10.7
O=C(OCC(CO)OC(CO)n1ccc(=O)[nH]c1=O)c1ccccc1 (configuration not stated)	none
CC1=C(c2ccc(C(C)C)cc2)S(=O)(=O)N=C1N1CCN(C(=O)c2ccco2)CC1	none
S=C1NC2(CCCCCC2)NN1c1ccccc1	none (no result: DAX1 inh-1, AHR act)
O=C(Nc1ccccc1C(=O)O)c1cc(S(=O)(=O)N2CCOCC2)c(Br)s1	none
Cc1c(Cl)cccc1NC(=O)CSc1sc2c(O)cc(=O)[nH]c2c1C#N	DAX1 inh-1 4.4
CCCCn1c(O)c(N=NC(=O)c2ccco2)c2ccccc21	AHR act 76
COc1ccc2nc(NC(C)=O)sc2c1	hgDAF-12 ag 12.3
O=C(O)c1cccc(N=NN2CCOCC2)c1	DAX1 inh-2 3.7 (no result: DAX1 inh-1)
CC(=O)Oc1ccc2c(c1)C(=O)c1ccccc1CO2	none
Nc1cc(C(F)(F)F)ccc1NCCc1ccccn1	AHR act 64
Cc1cccc(OCCOCCSc2ncccn2)c1	AHR act 61.8
Cc1ccc(C)c(NC(=O)COc2coc(CN3CCc4ccccc43)cc2=O)c1	none
O=Cc1c(-c2ccccc2)nc2ccccn12	AHR act 89
Cc1cccc(NC(=O)CC2Nc3cccc4cccc(c34)NC2=O)c1 (configuration not stated)	AHR act 75
Cc1cccc(C(=O)Nc2ccc3c(c2)nc(C)n3C)c1	none
CN1C(=O)/C(=C/c2ccc(OCc3ccccc3F)cc2)NC1=S	none
NS(=O)(=O)c1ccc(CCNC(=O)CN2CCN(c3ccccc3F)CC2)cc1	none
Cc1ccc(S(=O)(=O)N2CCC(C(=O)OCC(=O)N(CC(C)C)C3CCS(=O)(=O)C3)CC2)cc1C (configuration not stated)	none
O=C(CN1CCOCC1)Nc1ccc([N+](=O)[O-])cc1Br	ssDAF-12 act 1.3
COC(=O)c1c(NC(C)=O)sc(C(=O)Nc2ccccc2F)c1C	hgDAF-12 ag 13.0
Nc1ncnc(NCc2ccccc2)c1[N+](=O)[O-]	none
COc1cc(CN2CCC(N3CCC(C(=O)N4CCCC4)CC3)CC2)cc2c1OCO2	none
Cc1noc(C)c1S(=O)(=O)NCCCN1CCN(Cc2ccccc2)CC1	none (no result: hgDAF-12 ag, DAX1 inh-1, DAX1 inh-2, hcDAF12 agonist, ssDAF-12 act)
Cc1noc(C)c1S(=O)(=O)N1CCN(S(=O)(=O)c2ccccc2C#N)CC1	DAX1 inh-1 7.8
O=C1NC(c2ccccc2)C(c2ccccc2)N1 (configuration not stated)	none (no result: AHR act)
COc1cccc(-c2nc(N3CC(C)CC(C)C3)c3ccccc3n2)c1O (configuration not stated)	hcDAF12 agonist 5.9 (no result: AHR act)
CC(C)c1ccc(C(=O)N2CCCC(c3cc(C(=O)Nc4ccccc4Cl)no3)C2)cc1 (configuration not stated)	none (no result: DAX1 inh-1, AHR act)
CCCCCC(=O)O/N=C(\C)c1ccn(S(=O)(=O)c2ccccc2)c1	none
C[n+]1ccc(/C=C/c2ccccc2O)c2ccccc21	AHR act 63, hcDAF12 agonist 6.5
CC1(C)CC(=O)C2=C(C1)OC(N)=C(C#N)C21C(=O)N2CCCc3cccc1c32 (configuration not stated)	ssDAF-12 act 1.0
Cc1nn(Cc2ccccc2Cl)c2sc(C(=O)NCCCn3ccnc3)cc12	AHR act 49
COc1ccc(-c2ccc(CN3C(C(C)C)C(=O)N(Cc4cn(CCC5OCCO5)nn4)CCS3(=O)=O)cc2)cc1OC (configuration not stated)	none (no result: AHR act)
CCCCCN1C/C=C\C(c2ccc(OC)cc2)N(Cc2ccc(F)cc2)C(=O)C1 (configuration not stated)	none
COc1ccc(-c2csc(Nc3ccc(C)cn3)n2)cc1	hgDAF-12 ag 12
O=C(CNC(=O)c1cccc(S(=O)(=O)N2CCc3ccccc32)c1)Nc1ccccc1Br	ssDAF-12 act 1.2 (no result: AHR act)
CCOC(=O)[C@H]1[C@H]2COc3cc(OC)ccc3[C@@H]2N2C(=O)[C@@H](CO)NC(=O)[C@@]12C	none (no result: hgDAF-12 ag, DAX1 inh-1, DAX1 inh-2, hcDAF12 agonist, ssDAF-12 act)

Screening results as filed in PubChem.
